Laboratory results published in the supplement of paper PMC10849652.
Targets with a hit are over-represented here; the source holds about 8,800 in all. About 0.5% of all pairs of compound and target were hits.

Experiments:
Test in all cases: log2 fold change, soluble protein after heating vs DMSO (PISA); higher = thermal stabilisation; K562 lysate, 10 uM; active = over 0.2 and 3.5 SD of the protein, either way, in both replicates (recomputed)
[1] = compound: CCCS(=O)(=O)Nc1ccc(F)c(C(=O)c2c[nH]c3ncc(-c4ccc(Cl)cc4)cc23)c1F [vemurafenib]
In short: (§1)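 Dounce homogenisation of K562 pellets in PBS pH 7.4 with 1 mM MgCl2 produced a crude extract, used at 1 mg/mL protein. Exposure to 10 μM compound lasted 30 min, and aliquots were then heated for 3 min across 48°C-58°C, pooled and brought to 0.5% NP-40 at 4°C. The supernatant after 21,000xg for 90 min was quantified by TMTpro 16plex LC-MS/MS with channel sums equalised. Duplicate values are given as log-two fold change in thermal stability relative to solvent controls.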

[2] = compound: CCCS(=O)(=O)Nc1ccc(F)c(C(=O)c2c[nH]c3ncc(Cl)cc23)c1F
In short: as §1

[3] = compound: CCN(CCCOc1ccc2c(Nc3cc(CC(=O)Nc4cccc(F)c4)[nH]n3)ncnc2c1)CCOP(=O)(O)O [barasertib]
In short: as §1

[4] = compound: CC[C@@H]1C(=O)N(C)c2cnc(Nc3ccc(C(=O)NC4CCN(C)CC4)cc3OC)nc2N1C1CCCC1
In short: as §1

[5] = compound: CC[C@@H]1C(=O)N(C)c2cnc(Nc3ccc(C(=O)N[C@H]4CC[C@H](N5CCN(CC6CC6)CC5)CC4)cc3OC)nc2N1C(C)C [volasertib]
In short: as §1

[6] = compound: CCn1c(C(=O)N(C2CC2)C2CC2)cc2c3c(ncn3C)c(Nc3cc(C)n(C)n3)nc21
In short: as §1

[7] = compound: CCn1cc(-c2ccnc3[nH]c(-c4cccc(CN(C)C)c4)cc23)c(-c2ccc(NC(=O)N(C)C)cc2)n1
In short: as §1

[8] = compound: CN1CCC(CNc2ccc3ncc(-c4cccc(OC(F)(F)F)c4)n3n2)CC1
In short: as §1

[9] = compound: CN1CCN(CCOc2cc(OC3CCOCC3)c3c(Nc4c(Cl)ccc5c4OCO5)ncnc3c2)CC1 [saracatinib]
In short: as §1

[10] = compound: CN1CCN(c2nc(C3=C(c4c[nH]c5ccccc45)C(=O)NC3=O)c3ccccc3n2)CC1 [sotrastaurin]
In short: as §1

Measured: log2 fold change

HDAC6 (UniProt Q9UBN7)
inactive: [1] -0.02 | [2] 0.01 | [3] -0.017 | [4] -0.035 | [5] -0.047 | [6] -0.023 | [7] 0.073 | [8] -0.011 | [9] -0.011 | [10] 0.008

H4C1 (UniProt P62805)
inactive: [1] -0.013 | [2] 0.087 | [3] 0.079 | [4] -0.055 | [5] 0.027 | [6] 0.079 | [7] 0.268 | [8] -0.01 | [9] -0.094 | [10] -0.059

ILKAP (UniProt Q9H0C8)
inactive: [1] -0.037 | [2] -0.01 | [3] -0.04 | [4] -0.048 | [5] -0.017 | [6] 0.002 | [7] 0.016 | [8] 0 | [9] -0.013 | [10] 0.021

GUSB (UniProt P08236)
UniProt P08236, sequence (P08236 whole entry, looked up): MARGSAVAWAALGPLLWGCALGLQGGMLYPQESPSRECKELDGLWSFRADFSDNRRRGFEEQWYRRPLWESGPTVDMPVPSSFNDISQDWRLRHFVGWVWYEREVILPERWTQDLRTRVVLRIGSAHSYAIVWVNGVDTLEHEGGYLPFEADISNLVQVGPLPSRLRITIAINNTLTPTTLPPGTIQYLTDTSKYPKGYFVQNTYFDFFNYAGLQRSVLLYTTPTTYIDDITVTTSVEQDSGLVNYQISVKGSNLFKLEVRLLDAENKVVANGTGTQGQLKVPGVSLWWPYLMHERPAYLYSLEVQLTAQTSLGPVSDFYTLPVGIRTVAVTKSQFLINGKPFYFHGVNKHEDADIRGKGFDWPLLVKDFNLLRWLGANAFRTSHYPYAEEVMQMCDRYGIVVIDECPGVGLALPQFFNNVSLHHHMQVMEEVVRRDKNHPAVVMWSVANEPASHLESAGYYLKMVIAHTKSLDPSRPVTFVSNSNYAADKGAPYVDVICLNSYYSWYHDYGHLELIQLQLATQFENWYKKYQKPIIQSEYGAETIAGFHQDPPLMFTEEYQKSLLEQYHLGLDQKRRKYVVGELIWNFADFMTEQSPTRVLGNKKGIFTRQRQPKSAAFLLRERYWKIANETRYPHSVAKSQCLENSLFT
active: [7] -0.561 | [8] 0.355
inactive: [1] 0.013 | [2] 0.028 | [3] -0.024 | [4] -0.049 | [5] 0.053 | [6] 0.027 | [9] -0.008 | [10] 0.038

GSTM2 (UniProt P28161)
UniProt P28161, sequence (P28161 whole entry, looked up): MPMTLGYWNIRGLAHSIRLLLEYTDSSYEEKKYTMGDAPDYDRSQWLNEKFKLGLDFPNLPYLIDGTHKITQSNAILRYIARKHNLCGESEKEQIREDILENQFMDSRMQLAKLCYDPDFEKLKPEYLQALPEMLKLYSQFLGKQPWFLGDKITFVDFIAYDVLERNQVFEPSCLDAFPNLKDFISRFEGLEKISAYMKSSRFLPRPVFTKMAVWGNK
inactive: [1] -0.005 | [2] 0.07 | [3] 0.024 | [4] 0.015 | [5] 0.005 | [6] -0.027 | [7] 0.131 | [8] -0.091 | [9] 0.003

GON4L (UniProt Q3T8J9)
inactive: [1] 0 | [2] 0.054 | [3] 0.097 | [4] -0.064 | [5] -0.018 | [6] 0.02 | [7] -0.104 | [8] -0.027 | [9] -0.019 | [10] 0.016

GRK2 (UniProt P25098)
UniProt P25098, sequence (P25098 whole entry, looked up): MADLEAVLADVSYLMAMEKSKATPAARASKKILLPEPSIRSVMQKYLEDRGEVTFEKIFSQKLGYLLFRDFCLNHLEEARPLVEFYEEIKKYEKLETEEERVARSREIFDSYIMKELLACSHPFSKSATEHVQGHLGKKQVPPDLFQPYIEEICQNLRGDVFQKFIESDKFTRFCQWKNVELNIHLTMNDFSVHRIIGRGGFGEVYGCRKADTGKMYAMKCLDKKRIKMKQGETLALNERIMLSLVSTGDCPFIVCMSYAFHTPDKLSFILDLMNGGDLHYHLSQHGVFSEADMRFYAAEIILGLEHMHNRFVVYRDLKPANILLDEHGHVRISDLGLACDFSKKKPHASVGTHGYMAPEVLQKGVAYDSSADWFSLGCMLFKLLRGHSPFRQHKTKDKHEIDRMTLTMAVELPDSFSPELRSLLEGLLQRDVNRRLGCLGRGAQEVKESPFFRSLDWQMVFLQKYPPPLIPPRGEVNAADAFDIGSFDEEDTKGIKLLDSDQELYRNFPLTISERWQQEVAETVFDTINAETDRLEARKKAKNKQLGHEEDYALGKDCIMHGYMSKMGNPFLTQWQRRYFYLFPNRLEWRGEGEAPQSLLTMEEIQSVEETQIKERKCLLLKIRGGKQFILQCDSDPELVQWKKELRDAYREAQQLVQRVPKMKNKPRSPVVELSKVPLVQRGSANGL
inactive: [1] -0.019 | [2] 0.016 | [3] -0.006 | [4] -0.08 | [5] -0.05 | [6] 0.003 | [7] -0.054 | [8] -0.016 | [9] -0.009 | [10] 0.01

ICAM2 (UniProt P13598)
UniProt P13598, sequence (P13598 whole entry, looked up): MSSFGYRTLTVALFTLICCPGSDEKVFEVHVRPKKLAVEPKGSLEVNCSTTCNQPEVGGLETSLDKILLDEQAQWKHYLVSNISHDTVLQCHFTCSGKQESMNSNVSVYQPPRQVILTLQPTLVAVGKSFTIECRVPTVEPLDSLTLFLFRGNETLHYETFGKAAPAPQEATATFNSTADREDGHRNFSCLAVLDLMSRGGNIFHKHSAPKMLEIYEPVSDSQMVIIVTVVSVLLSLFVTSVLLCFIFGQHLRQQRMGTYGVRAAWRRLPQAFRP
active: [7] 0.426
inactive: [1] -0.036 | [2] 0.016 | [3] 0.018 | [4] 0.03 | [5] 0.015 | [6] -0.017 | [8] -0.031 | [9] 0.004 | [10] -0.035

IFITM3 (UniProt Q01628)
inactive: [1] -0.046 | [2] 0.079 | [3] 0.342 | [4] -0.06 | [5] -0.025 | [6] 0.026 | [7] -0.11 | [8] 0.112 | [9] -0.041 | [10] 0.052

GSK3B isoform 2 (UniProt P49841)
UniProt P49841, sequence (P49841 whole entry, looked up): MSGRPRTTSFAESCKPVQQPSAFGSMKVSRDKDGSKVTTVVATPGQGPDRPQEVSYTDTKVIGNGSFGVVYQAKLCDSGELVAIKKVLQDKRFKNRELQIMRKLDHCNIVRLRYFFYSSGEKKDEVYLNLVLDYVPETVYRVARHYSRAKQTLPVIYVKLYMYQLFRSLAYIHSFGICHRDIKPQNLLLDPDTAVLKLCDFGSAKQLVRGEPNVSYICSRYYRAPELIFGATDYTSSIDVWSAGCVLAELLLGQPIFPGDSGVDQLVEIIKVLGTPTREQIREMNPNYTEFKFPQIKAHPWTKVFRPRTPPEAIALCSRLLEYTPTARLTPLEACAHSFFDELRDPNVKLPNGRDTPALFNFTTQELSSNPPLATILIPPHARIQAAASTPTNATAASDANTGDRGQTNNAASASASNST
inactive: [1] -0.009 | [2] 0.038 | [3] 0.026 | [4] -0.015 | [5] -0.093 | [6] -0.011 | [7] -0.013 | [8] 0.096 | [9] -0.049 | [10] 0.601

INTS1 (UniProt Q8N201)
UniProt Q8N201, sequence (Q8N201 whole entry, looked up): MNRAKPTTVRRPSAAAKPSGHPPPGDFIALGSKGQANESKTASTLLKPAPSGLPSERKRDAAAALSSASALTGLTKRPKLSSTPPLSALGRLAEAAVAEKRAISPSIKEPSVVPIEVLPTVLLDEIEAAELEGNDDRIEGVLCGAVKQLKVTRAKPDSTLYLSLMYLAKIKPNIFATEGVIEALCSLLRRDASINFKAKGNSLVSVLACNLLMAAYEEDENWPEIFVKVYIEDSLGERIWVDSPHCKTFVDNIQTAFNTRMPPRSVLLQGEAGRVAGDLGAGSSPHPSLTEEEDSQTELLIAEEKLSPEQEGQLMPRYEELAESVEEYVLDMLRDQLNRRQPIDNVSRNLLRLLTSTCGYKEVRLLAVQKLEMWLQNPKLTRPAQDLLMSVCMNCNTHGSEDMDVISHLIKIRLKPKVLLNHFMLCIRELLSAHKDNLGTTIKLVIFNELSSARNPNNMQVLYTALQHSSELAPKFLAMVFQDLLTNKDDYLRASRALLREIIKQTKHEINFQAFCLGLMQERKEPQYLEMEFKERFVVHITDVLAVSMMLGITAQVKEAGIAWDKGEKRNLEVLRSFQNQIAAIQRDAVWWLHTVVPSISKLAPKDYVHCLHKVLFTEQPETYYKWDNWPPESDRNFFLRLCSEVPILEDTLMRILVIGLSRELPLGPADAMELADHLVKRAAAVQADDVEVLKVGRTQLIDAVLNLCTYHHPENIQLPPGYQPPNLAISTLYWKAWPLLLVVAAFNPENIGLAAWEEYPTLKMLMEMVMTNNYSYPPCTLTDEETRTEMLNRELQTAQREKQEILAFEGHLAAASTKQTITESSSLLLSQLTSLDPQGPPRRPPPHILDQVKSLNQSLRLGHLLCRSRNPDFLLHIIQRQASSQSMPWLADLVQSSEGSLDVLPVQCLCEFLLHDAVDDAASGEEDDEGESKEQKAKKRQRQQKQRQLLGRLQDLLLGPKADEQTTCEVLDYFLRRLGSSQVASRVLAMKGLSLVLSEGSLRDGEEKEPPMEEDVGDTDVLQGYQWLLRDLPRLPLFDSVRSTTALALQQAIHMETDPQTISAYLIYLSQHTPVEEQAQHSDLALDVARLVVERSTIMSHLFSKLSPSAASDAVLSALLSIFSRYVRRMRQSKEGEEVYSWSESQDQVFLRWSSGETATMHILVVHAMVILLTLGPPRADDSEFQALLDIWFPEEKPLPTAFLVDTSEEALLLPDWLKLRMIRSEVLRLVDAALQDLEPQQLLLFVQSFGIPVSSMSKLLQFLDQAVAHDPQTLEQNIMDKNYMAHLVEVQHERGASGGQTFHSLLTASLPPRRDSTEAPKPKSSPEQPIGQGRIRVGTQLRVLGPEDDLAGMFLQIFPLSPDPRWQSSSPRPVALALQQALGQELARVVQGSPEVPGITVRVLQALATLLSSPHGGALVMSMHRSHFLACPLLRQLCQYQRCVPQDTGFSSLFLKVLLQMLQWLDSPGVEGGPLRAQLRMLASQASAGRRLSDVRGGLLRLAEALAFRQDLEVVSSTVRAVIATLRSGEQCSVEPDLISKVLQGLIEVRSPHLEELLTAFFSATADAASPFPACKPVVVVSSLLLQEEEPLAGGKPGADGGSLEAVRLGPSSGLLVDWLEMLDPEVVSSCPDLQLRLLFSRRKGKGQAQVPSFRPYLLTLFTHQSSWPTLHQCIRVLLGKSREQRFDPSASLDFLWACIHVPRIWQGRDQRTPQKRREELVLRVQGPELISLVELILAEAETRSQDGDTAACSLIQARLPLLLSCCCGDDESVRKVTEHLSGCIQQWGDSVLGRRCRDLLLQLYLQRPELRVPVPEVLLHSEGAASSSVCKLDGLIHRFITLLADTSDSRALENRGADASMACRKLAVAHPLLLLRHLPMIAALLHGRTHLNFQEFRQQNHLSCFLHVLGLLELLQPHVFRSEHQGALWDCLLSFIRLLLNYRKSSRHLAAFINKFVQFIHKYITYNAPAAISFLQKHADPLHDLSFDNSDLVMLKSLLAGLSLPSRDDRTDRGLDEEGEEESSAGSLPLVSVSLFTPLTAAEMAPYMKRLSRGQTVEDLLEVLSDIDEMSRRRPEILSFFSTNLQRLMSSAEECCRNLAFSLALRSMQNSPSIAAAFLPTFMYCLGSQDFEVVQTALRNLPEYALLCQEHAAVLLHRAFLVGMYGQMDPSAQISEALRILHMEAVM
inactive: [1] 0.042 | [2] -0.096 | [3] -0.01 | [4] 0.044 | [5] -0.033 | [6] 0.007 | [7] 0.06 | [8] -0.041 | [9] 0 | [10] -0.002

GRB10 (UniProt Q13322)
inactive: [1] 0.001 | [2] 0.051 | [3] 0.054 | [4] -0.054 | [5] -0.103 | [6] 0.012 | [7] -0.023 | [8] 0.016 | [9] -0.082 | [10] 0.028

IRF2BP1 (UniProt Q8IU81)
inactive: [1] 0.015 | [2] 0.023 | [3] -0.003 | [4] 0.026 | [5] -0.088 | [6] 0.014 | [7] 0.037 | [8] -0.06 | [9] 0 | [10] 0.01

HDAC1 (UniProt Q13547)
UniProt Q13547, sequence (Q13547 whole entry, looked up): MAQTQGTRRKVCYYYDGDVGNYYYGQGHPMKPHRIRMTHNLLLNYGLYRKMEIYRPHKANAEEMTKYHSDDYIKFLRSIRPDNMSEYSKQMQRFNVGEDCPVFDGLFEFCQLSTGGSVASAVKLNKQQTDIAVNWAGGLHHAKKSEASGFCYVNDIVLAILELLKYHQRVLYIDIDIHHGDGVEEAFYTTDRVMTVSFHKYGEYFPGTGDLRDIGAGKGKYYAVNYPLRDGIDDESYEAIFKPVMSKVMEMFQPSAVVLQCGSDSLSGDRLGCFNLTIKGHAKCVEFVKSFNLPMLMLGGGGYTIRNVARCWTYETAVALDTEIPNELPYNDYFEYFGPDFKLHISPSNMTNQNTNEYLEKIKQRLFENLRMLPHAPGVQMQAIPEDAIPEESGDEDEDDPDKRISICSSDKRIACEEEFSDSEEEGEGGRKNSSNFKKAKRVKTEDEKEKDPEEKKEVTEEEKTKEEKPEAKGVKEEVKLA
inactive: [1] 0.01 | [2] 0.022 | [3] -0.001 | [4] -0.004 | [5] -0.019 | [6] 0.03 | [7] -0.036 | [8] -0.001 | [9] 0.014 | [10] -0.011

HNRNPLL (UniProt Q8WVV9)
inactive: [1] 0.004 | [2] 0.046 | [3] 0.018 | [4] 0.008 | [5] -0.027 | [6] -0.004 | [7] -0.006 | [8] -0.013 | [9] -0.001 | [10] 0.034
